DT40 TDP1 no CPT: qHTS for Inhibitors of human tyrosyl-DNA phosphodiesterase 1 (TDP1): qHTS in cells in absence of CPT | DT40 Tdp1-/- hTDP1 cells, no CPT, ATP luminescence, 48 h | Potency, µM (series often up to 46.2 µM), without a hit: at the highest dose activity change, negative = growth inhibition, actives largely listed as inhibitors | hit rate 15% among 420,000 | AID 686978, 2013; further: potency means the concentration at half of the fitted maximal effect; nearly all actives have a fitted effect of over 55% in size
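Compound effects on proliferation are scored in DT40 Tdp1-/-;hTDP1 cells in the absence of CPT. ATP levels (CellTiter-Glo luminescence) are recorded after a ≥48 hr, 37 °C incubation.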
Giardia killer: Giardia lamblia killing. Giardia lamblia trophozoite viability. activity change, % at 7.66 µM, hits read low. hit rate 0.15% among 340,000. AID 540267; in the data active means activity change below about -80%; inconclusive means between about -30% and that limit;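 further: parasites exposed to compound for two days anaerobically before the ATP read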
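ATP-content bioluminescence gauges trophozoite survival. Cells (100/well) receive compound and incubate anaerobically for 48 hrs at 37 deg C; detection reagent follows for 15-30 min at room temperature.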
TDP1 inh: inhibitors of human tyrosyl-DNA phosphodiesterase TDP1. Q9NUW8. recombinant TDP1, AlphaScreen DNA substrate cleavage. Potency, µM (series often up to 130 µM), inactives show at the top dose activity change, negative = inhibition, usual class: inhibitors. hit rate 0.28% among 350,000. AID 485290; further: potency means the concentration at half of the fitted maximal effect; nearly all actives have a fitted effect of over 40% in size
Target sequence (Q9NUW8 whole entry, looked up): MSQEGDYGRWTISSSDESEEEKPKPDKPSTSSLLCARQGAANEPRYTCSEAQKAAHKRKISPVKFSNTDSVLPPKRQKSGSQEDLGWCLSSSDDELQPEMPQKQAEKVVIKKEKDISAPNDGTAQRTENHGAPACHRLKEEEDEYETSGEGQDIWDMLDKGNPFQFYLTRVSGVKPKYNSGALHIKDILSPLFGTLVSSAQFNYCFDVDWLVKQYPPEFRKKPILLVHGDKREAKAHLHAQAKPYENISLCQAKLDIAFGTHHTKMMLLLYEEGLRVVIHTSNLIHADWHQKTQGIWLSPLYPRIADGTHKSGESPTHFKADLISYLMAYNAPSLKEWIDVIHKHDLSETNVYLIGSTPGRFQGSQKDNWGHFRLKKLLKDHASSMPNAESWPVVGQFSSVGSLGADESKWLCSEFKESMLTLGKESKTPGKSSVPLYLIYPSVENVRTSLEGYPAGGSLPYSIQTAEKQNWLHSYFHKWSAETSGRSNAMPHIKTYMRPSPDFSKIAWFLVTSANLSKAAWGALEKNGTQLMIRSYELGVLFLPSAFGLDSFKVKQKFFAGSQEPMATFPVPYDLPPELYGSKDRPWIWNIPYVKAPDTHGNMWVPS
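Compounds were preincubated with Tdp1 (1 nM final) for 15 min at room temperature before substrate (15 nM final) started a 5 min reaction; beads (10 ug/ml final) were then added for 10 min before AlphaScreen detection.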
TDP1 cell CPT: DT40-hTDP1 cell growth loss with CPT; hit rate 12% among 420,000; AID 686979; Potency, µM (titrated, usually from 46.2 µM), for inactives: top-dose activity change, negative = growth inhibition, most hits filed as inhibitors; chicken DT40 Tdp1-/-;hTDP1 cells + 20 nM CPT, ATP luminescence, 48 h; further: potency means the concentration at half of the fitted maximal effect; nearly all actives have a fitted effect of over 55% in size
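Chicken DT40 Tdp1-/- cells stably complemented with human TDP1 were seeded at 400 cells/well in medium containing 20 nM camptothecin, exposed to pin-transferred compounds, and grown at 37 °C for at least 48 hr. Viability was read as ATP luminescence.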
ELG1 DNA repair: inhibitors of ELG1-dependent DNA repair in HEK293T cells; hit rate 2.3% among 330,000; HEK293T ELG1-luciferase reporter, luminescence, 16 h; DNA damage induced by 5-fluorouridine; Potency, µM (titrated, usually from 46.1 µM), without a hit: top-dose activity change, negative = inhibition, hits mostly inhibitors; further: potency means the concentration at half of the fitted maximal effect; nearly all actives have a fitted effect of over 55% in size
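In this reporter screen, reduction of luminescence relative to DMSO vehicle indicated activity. Compounds and 5-fluorouridine were added together to 2,000 cells per well, incubated for 16 hr at 37 °C, then developed with ONE-Glo.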
IL1B secr inh: inflammasome signaling inhibition, IL-1 beta readout | AID 743279 | activity change, % at 57.5 µM | hit rate 4.7% among 360,000 | THP-1 LPS/ATP IL-1B secretion, AlphaLISA, 16 h; active compounds read low; in the data active means activity change below about -50%; inconclusive means mostly about -30% to -49%
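Secreted IL-1B measured by AlphaLISA bead assay after 16 h compound exposure of THP-1 cells; compounds (final up to 57.5 uM) added 1 h before LPS (250 ng/mL) and ATP (1.25 mM) stimulation; lower signal means less secretion.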
* marks the source's active call; other numbers are inactive results; i = inactive; ? = inconclusive; · = no result given; [ ] = dose if it differs, or a comment. A selection: hits, their analogues and other compounds. The true share with any hit is near 19%. Unless noted, the call rests on the fitted dose curve; in most records, active means well fitted curve in the direction sought with a large enough effect; inconclusive means small, poorly fitted or top-dose-only effect, or another doubt; inactive means no such curve, though single readings can be large; an effect the other way counts as inactive or inconclusive. On the % scale 0 is the no-effect control and ±100 the full control effect.

SMILES | DT40 TDP1 no CPT | Giardia killer | TDP1 inh | TDP1 cell CPT | ELG1 DNA repair | IL1B secr inh
COc1ccc(CCNC(=O)CCN2C(=O)c3ccccc3C2=O)cc1OC | · | · | -2.4% | · | -1.6% | ·
Cc1[nH]n(-c2ccccc2)c(=O)c1/C=N\NC(=O)C1COc2ccccc2O1 (stereo unspecified) | 5.17µM* | -12.4 | 10.5% | 3.26µM* | ? | 19.4
CCn1cnc2c([N+](=O)[O-])c(NS(=O)(=O)c3ccc(C)cc3)ccc21 | ? | -88.3* | 0.5% | -20.6% | 1.9% | 14.4
CN(C)C(=O)NC1c2ccccc2-c2ccccc21 | 14.0% | -14.5 | · | -1.8% | -4.6% | 0.0
CCCCNc1nc2c(S(=O)(=O)c3ccc(Cl)cc3)nnn2c2ccsc12 | ? | · | 0.0% | 0.2% | · | ·
O=C(O)c1ccc2c(c1)OCCCO2 | 6.9% | 23.7 | 1.9% | -3.7% | 8.6% | 3.9
CCOc1cc(C(=O)NC(=S)Nc2cccnc2)cc(OCC)c1OCC | 23.1µM* | -5.7 | 8.2% | ? | ? | -7.6
CCc1ccc(C(=O)c2cn(CC(=O)Nc3cc(OC)ccc3OC)c3nc(C)ccc3c2=O)cc1 | -67.1% | · | -13.2% | ? | · | ·
CC[C@H](C)[C@@H](C(=O)NCCCCCCCCCCC(=O)N1CCNCC1)n1cc(CCCCN=C(N)N)nn1 | ? | ? | 6.6% | ? | 18.8% | -1.4
CCc1ccc2[nH]c(=O)c(CN(Cc3ccc4c(c3)OCO4)Cc3nnnn3C3CCCC3)cc2c1 | ? | -8.3 | 9.1% | 18.4µM* | ? | -66.0*
CCOC(=O)c1[nH]c2c(c1-c1ccccc1)C(=O)CC(c1ccc(OCC)cc1)C2 (stereo unspecified) | -1.4% | -0.1 | 3.9% | -25.5% | 8.5% | -13.6
COc1ccc(-c2csc(C(C)(O)c3cccc(F)c3)n2)cc1OC (stereo unspecified) | 14.6µM* | · | · | 23.1µM* | · | -9.0
Cc1occc1-c1nnc(SCC(=O)Nc2ccccc2-c2ccccc2)n1C | 15.8µM* | 4.7 | 2.1% | ? | ? | -10.8
Cn1c(=O)c2c(SCC(=O)NCc3ccco3)nc(-c3cccc(F)c3)nc2n(C)c1=O | -9.0% | · | 0.0% | -12.3% | · | ·
O=C(NCC1CCCO1)c1ccc(CSCc2cccc(F)c2)o1 (stereo unspecified) | ? | 9.8 | 5.3% | -21.5% | -9.2% | -20.4
COc1ccccc1C(C[N+](=O)[O-])c1c(N)n(C)c(=O)n(C)c1=O (stereo unspecified) | 2.31µM* | 9.4 | -3.9% | 3.66µM* | ? | -57.8*
CC(=O)Nc1ccccc1-c1nc2ccccc2n(C(C)C(=O)Nc2ccccc2C(F)(F)F)c1=O (stereo unspecified) | ? | · | 2.9% | -28.2% | · | ·
CC(C)CCNC(=O)C1CCC(CNc2c(N3CCCC3)c(=O)c2=O)CC1 (stereo unspecified) | -17.2% | 3.1 | -4.3% | -8.7% | 2.7% | 8.2
O=C(Nc1nc(-c2ccccn2)cs1)c1cc(S(=O)(=O)N2CCOCC2)ccc1F | 2.31µM* | -12.7 | 2.3% | 2.59µM* | 1.3% | 97.0
COc1ccccc1N=CC=C1OC(C)(C)C(C)(C)O1 | ? | 3.2 | 6.1% | -0.3% | ? | -75.2*
CC(=O)c1ccc(N2CCN(c3ncc(C(F)(F)F)cc3Cl)CC2)cc1 | 29.1µM* | -4.6 | 1.9% | ? | -13.3% | ?
Cc1ccccc1NC(=O)CSc1nnc(-c2ccoc2C)n1CCc1ccccc1 | ? | 1.3 | -1.0% | ? | -21.3% | -3.8
Cc1ccc2c(c1)N(CC(=O)NCc1cccc(Cl)c1)C(=O)c1cccnc1O2 | ? | · | -1.9% | ? | · | ·
COc1ccc(-c2cc(C(=O)N3CCN(c4ccc(F)cc4)CC3)no2)cc1OC | ? | 14.6 | -5.3% | ? | -16.7% | -2.5
CC(C)n1c(=O)c2ccccc2n1CC(=O)N1CCOCC1 | -19.1% | · | · | 3.0% | · | 0.0
SMILES | DT40 TDP1 no CPT | Giardia killer | TDP1 inh | TDP1 cell CPT | ELG1 DNA repair | IL1B secr inh
CCOC(=O)C1(C)CCCCCN1C(=O)c1ccc(OC)cc1 (stereo unspecified) | ? | · | · | 16.4µM* | · | 59.3
COc1ccc(OC)c(CN2CCCC(n3cc(C(=O)N4CCCCC4)nn3)C2)c1 (stereo unspecified) | -17.8% | · | · | -0.4% | · | ·
Cc1ccc(-c2csc3nc(C)n(-n4c(C)ccc4C)c(=O)c23)o1 | 20.6µM* | 17.0 | 10.8% | 20.6µM* | 12.5% | 1.5
COc1ccc(CCN2CC(C(=O)Nc3cc(S(C)(=O)=O)ccc3Cl)CC2=O)cc1OC (stereo unspecified) | -1.4% | -21.6 | 0.0% | 6.1% | 10.5% | -1.9
COc1cccc(CNC(=O)c2cc(S(=O)(=O)N3CCCCCC3)cn2C)c1 | ? | · | -3.0% | ? | · | ·
CC(OC(=O)c1ccccc1O)C(=O)Nc1cccc(Cl)c1 (stereo unspecified) | 13µM* | -26.6 | 0.0% | -2.4% | -9.8% | 0.8
N#Cc1cccc(-c2cncnc2NCc2cccs2)c1 | -2.3% | · | · | -6.5% | · | ·
CC(=O)Nc1cc(-c2cccc(C)c2)cn2c(-c3ccc(S(C)(=O)=O)cc3)cnc12 | 11.6µM* | · | · | 14.6µM* | · | -57.4*
CC(=O)N/C(=C/c1ccccc1)c1sc2ccccc2[n+]1CCCCI | 11.2µM* | · | · | 20µM* | · | ·
Cc1ccc(S(=O)(=O)N2CCN(c3ncnc4scc(-c5ccc(F)cc5)c34)CC2)cc1 | 14.6µM* | -5.7 | 1.7%[0.505 µM] | ? | ? | 40.2
COCC(=O)N1CCC(Oc2ccc(C(=O)NCCCC3CCCC3)cc2)CC1 | 18.4µM* | 9.8 | 4.7% | 13µM* | 28.2% | i
Cn1c(C(=O)N2CCCC(C(=O)NCCc3ccccc3)C2)cc2sccc21 (stereo unspecified) | 5.8µM* | -2.6 | 6.4% | 5.8µM* | ? | 15.0
CN(C)CCCN(C(=O)c1cc2cc([N+](=O)[O-])ccc2s1)c1nc2cc3c(cc2s1)OCCO3 | 2.31µM* | ? | 13.3% | 1.3µM* | ? | 0.0
COc1cc(NC(=S)NC(=O)c2ccccc2F)ccc1NC(=O)c1cccs1 | 7.8% | 1.6 | 8.2% | 0.7% | 11.4% | ?
CCCN(CCC)c1ccc(/C=C/c2sc3ccccc3[n+]2CCCCI)cc1 | 0.316µM* | · | · | 0.316µM* | · | ·
CC(=O)N1CCN(c2ccc(NC(=O)c3cccc(OCc4ccccc4)c3)cc2)CC1 | ? | 2.6 | 0.0% | ? | ? | 39.8
N/C(=N\OC(=O)CCCc1ccccc1)c1ccccc1 | 9.2% | 24.2 | 56.2µM* | 1.2% | 0.0% | 2.1
